# Columns and labels:
# Test in all cases: DAPPL (digital affinity profiling via proximity ligation, sequencing); 10 mM Tris-HCl pH 7.5, 50 mM NaCl, 1 mM DTT, 4% glycerol, room temperature, 30 min; GST-TFs on glutathione beads, 16-mer random dsDNA library, 0.1% formaldehyde crosslink after washing; high values mean tight binding
# [1] = target: T1, FLI1 (Homo sapiens, UniProt Q01543 1-452); details: protein: recombinant; tags: N-terminal GST; dsDNA, one strand shown
# T1 sequence: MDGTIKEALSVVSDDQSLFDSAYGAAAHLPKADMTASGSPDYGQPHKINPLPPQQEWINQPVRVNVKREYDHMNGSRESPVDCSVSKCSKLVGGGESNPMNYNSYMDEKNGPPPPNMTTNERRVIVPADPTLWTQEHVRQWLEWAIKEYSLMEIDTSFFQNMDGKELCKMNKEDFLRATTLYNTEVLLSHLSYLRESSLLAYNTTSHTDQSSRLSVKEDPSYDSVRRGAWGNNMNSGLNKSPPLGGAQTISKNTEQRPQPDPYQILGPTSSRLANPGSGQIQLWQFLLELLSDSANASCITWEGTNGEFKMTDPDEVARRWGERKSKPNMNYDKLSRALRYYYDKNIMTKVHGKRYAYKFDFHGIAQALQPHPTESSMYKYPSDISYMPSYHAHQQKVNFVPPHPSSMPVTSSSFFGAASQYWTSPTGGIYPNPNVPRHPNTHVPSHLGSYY
# Summary of the method: (§1)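 Binding signal is defined as a hexamer's read frequency for one factor over its frequency for the tag-only sample. To obtain reads, GST-fused human transcription factors were expressed in yeast, captured on glutathione beads, barcoded with DNA and pooled with that sample. Pools met 200 nmole of a 16-mer random double-stranded DNA library in Tris/NaCl/DTT/glycerol buffer for 30 min at room temperature before washing, 0.1% formaldehyde crosslinking, proximity ligation (BsaI/T4 ligase, 1 h, 37 °C), PCR and Illumina NextSeq500 sequencing.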
# [2] = target: T2, ELK1 (Homo sapiens, UniProt P19419 1-428); details: protein: recombinant; tags: N-terminal GST; dsDNA, one strand shown
# T2 sequence: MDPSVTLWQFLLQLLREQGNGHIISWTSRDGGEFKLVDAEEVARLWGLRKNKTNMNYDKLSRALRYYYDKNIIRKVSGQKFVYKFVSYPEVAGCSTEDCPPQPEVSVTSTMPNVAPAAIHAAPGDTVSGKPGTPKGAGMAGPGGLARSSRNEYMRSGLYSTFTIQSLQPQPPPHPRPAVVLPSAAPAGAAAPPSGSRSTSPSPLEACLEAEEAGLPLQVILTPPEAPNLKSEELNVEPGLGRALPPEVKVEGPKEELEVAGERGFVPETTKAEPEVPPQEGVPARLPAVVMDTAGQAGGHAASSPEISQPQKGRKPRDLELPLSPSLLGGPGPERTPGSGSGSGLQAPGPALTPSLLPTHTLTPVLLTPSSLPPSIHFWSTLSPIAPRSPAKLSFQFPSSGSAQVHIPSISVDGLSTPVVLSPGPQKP
# Summary of the method: as §1
# [3] = target: T3, GABPA (Homo sapiens, UniProt Q06546 1-454); details: protein: recombinant; tags: N-terminal GST; dsDNA, one strand shown
# T3 sequence: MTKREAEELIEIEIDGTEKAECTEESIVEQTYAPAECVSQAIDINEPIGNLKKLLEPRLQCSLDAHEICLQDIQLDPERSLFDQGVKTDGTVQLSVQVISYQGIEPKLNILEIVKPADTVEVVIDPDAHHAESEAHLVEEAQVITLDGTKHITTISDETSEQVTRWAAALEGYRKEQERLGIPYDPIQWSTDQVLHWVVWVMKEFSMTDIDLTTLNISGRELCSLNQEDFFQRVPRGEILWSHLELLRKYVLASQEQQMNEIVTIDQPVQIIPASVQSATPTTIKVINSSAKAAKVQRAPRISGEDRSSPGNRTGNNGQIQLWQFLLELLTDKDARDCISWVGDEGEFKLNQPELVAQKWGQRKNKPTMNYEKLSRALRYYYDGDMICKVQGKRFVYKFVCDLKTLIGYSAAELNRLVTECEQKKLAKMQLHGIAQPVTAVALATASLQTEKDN
# Summary of the method: as §1
# [4] = target: T4, ERG (Homo sapiens, UniProt P11308 1-479); details: protein: recombinant; tags: N-terminal GST; dsDNA, one strand shown
# T4 sequence: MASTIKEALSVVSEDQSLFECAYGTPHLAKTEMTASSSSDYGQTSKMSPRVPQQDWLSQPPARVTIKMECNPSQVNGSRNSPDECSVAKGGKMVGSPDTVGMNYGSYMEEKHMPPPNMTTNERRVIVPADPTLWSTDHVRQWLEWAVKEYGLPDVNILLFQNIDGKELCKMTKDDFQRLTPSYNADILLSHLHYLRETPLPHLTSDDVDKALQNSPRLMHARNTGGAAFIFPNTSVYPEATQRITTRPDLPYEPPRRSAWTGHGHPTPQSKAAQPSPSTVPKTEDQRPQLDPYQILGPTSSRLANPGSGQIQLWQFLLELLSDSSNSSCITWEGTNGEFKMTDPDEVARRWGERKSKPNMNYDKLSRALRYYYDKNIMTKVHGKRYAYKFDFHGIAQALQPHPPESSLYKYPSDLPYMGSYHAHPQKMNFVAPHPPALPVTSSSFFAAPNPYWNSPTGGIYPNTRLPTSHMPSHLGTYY
# Summary of the method: as §1
# [5] = target: ELF1 (Homo sapiens, UniProt P32519 1-619); details: protein: recombinant; tags: N-terminal GST; dsDNA, one strand shown
# Summary of the method: as §1
# [6] = target: T5, EHF (Homo sapiens, UniProt Q9NZC4 1-300); details: protein: recombinant; tags: N-terminal GST; dsDNA, one strand shown
# T5 sequence: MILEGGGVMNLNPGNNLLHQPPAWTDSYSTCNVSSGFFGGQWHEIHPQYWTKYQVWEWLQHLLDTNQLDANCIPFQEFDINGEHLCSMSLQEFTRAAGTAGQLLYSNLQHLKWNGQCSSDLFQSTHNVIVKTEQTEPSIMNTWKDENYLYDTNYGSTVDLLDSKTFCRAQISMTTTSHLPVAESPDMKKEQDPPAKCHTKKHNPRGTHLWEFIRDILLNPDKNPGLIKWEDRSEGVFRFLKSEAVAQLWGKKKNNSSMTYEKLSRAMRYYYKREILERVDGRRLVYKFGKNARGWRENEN
# Summary of the method: as §1
# [7] = target: SPI1 (Homo sapiens, UniProt P17947 1-270); details: protein: recombinant; tags: N-terminal GST; dsDNA, one strand shown
# Summary of the method: as §1
# [8] = target: SPIB (Homo sapiens, UniProt Q01892 1-262); details: protein: recombinant; tags: N-terminal GST; dsDNA, one strand shown
# Summary of the method: as §1
# [9] = target: T6, ELK3 (Homo sapiens, UniProt P41970 1-407); details: protein: recombinant; tags: N-terminal GST; dsDNA, one strand shown
# T6 sequence: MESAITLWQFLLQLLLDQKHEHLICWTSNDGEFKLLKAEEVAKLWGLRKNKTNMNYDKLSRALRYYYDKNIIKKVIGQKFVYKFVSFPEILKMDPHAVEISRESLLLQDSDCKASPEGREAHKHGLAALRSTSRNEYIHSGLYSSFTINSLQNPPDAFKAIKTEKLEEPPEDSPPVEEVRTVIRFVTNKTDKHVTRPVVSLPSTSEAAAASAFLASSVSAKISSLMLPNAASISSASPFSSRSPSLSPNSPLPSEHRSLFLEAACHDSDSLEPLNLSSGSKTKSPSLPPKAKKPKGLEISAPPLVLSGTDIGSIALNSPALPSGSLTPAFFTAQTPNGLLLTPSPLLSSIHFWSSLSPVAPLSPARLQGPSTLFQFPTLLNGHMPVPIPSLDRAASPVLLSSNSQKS
# Summary of the method: as §1
# [10] = target: T7, FEV (Homo sapiens, UniProt Q99581 1-238); details: protein: recombinant; tags: N-terminal GST; dsDNA, one strand shown
# T7 sequence: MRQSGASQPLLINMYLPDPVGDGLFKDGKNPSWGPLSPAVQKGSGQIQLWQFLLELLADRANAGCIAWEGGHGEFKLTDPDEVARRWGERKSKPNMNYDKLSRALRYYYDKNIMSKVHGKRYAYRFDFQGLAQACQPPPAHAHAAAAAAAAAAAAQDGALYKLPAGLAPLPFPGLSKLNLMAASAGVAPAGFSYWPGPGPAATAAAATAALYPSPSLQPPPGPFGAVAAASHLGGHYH
# Summary of the method: as §1
# [11] = target: ETV5 (Homo sapiens, UniProt P41161 1-510); details: protein: recombinant; tags: N-terminal GST; dsDNA, one strand shown
# Summary of the method: as §1
# [12] = target: HSF1 (Homo sapiens, UniProt Q00613 1-529); details: protein: recombinant; tags: N-terminal GST; chain copies: 3; dsDNA, one strand shown
# Summary of the method: as §1
# [13] = target: T8, SPIC (Homo sapiens, UniProt Q8N5J4 1-248); details: protein: recombinant; tags: N-terminal GST; dsDNA, one strand shown
# T8 sequence: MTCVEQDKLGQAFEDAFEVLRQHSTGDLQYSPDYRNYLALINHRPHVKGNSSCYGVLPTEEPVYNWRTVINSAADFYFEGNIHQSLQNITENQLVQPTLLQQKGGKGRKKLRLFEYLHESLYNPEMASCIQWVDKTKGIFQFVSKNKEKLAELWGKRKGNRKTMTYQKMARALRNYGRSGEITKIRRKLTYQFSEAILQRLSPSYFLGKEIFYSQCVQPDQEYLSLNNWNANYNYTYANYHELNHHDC
# Summary of the method: as §1
# [14] = target: ELF4 (Homo sapiens, UniProt Q99607 1-663); details: protein: recombinant; tags: N-terminal GST; dsDNA, one strand shown
# Summary of the method: as §1
# [15] = target: T9, ELK4 (Homo sapiens, UniProt P28324-2 1-405); details: protein: recombinant; tags: N-terminal GST; dsDNA, one strand shown
# T9 sequence: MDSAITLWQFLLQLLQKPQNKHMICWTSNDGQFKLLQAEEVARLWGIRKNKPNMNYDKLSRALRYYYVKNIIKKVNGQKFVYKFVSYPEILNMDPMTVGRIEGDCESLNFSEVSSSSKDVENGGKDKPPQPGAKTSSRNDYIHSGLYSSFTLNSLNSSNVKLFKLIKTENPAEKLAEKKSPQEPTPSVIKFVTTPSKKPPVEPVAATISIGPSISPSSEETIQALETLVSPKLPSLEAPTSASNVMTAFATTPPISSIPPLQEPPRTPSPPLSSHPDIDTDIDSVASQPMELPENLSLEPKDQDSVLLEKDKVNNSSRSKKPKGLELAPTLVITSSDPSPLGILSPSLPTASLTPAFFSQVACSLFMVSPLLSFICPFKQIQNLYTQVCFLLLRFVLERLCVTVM
# Summary of the method: as §1
# [16] = target: T10, ETV2 (Homo sapiens, UniProt O00321 1-342); details: protein: recombinant; tags: N-terminal GST; dsDNA, one strand shown
# T10 sequence: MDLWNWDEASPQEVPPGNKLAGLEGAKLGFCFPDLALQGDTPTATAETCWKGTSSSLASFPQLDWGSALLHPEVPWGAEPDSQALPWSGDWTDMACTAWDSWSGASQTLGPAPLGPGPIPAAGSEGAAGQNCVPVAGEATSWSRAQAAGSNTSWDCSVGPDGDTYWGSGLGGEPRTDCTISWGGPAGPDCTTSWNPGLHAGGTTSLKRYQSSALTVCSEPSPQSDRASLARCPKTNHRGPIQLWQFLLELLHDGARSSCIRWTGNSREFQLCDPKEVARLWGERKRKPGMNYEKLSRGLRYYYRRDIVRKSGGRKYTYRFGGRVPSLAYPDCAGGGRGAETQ
# Summary of the method: as §1
# [17] = target: T11, ELF3 (Homo sapiens, UniProt P78545 1-371); details: protein: recombinant; tags: N-terminal GST; dsDNA, one strand shown
# T11 sequence: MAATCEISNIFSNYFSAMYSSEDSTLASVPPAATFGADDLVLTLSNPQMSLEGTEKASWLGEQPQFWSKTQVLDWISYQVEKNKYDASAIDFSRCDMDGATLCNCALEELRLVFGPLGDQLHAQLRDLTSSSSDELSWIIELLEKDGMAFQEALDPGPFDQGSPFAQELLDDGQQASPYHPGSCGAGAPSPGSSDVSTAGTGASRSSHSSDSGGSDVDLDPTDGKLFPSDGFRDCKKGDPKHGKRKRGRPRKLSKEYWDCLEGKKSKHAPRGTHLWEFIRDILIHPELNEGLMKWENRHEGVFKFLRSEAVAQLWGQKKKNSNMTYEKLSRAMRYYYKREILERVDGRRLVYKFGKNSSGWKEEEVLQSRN
# Summary of the method: as §1
# [18] = target: CRX (Homo sapiens, UniProt O43186 1-299); details: protein: recombinant; tags: N-terminal GST; dsDNA, one strand shown
# Summary of the method: as §1
# [19] = target: ETV1 (Homo sapiens, UniProt P50549 1-477); details: protein: recombinant; tags: N-terminal GST; dsDNA, one strand shown
# Summary of the method: as §1
# Sequence of ETV5 (P41161 whole entry): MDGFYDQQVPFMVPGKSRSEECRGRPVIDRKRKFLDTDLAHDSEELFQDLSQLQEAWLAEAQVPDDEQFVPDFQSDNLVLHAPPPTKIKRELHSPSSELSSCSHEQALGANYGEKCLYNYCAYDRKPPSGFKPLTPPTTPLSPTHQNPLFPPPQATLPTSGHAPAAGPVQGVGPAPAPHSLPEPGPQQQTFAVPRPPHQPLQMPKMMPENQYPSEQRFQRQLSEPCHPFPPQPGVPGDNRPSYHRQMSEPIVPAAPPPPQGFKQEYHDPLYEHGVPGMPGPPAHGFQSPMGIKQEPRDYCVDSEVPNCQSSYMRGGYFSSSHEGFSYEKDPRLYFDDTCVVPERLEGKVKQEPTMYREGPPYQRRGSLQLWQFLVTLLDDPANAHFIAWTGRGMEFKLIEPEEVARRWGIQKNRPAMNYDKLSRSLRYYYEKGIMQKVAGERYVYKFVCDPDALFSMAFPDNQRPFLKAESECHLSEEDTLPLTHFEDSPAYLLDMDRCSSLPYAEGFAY
# Sequence of ELF1 (P32519 whole entry): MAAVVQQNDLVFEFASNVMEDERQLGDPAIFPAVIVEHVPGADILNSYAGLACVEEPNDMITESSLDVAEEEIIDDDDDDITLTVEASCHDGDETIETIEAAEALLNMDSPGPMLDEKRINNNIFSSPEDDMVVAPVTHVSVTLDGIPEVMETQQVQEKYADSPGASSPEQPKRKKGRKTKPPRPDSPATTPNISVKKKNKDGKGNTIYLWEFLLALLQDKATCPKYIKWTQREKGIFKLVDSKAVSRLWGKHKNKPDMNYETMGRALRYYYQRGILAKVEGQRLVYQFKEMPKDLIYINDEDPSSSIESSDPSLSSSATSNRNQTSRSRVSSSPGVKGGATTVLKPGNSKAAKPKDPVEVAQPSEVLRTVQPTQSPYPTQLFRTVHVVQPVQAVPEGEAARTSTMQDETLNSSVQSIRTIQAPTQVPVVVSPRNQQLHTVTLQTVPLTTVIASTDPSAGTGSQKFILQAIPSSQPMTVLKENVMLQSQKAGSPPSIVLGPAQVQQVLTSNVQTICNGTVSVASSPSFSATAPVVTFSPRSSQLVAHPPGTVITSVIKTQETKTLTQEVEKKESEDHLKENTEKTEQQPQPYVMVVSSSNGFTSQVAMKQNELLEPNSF
# Sequence of ELF4 (Q99607 whole entry): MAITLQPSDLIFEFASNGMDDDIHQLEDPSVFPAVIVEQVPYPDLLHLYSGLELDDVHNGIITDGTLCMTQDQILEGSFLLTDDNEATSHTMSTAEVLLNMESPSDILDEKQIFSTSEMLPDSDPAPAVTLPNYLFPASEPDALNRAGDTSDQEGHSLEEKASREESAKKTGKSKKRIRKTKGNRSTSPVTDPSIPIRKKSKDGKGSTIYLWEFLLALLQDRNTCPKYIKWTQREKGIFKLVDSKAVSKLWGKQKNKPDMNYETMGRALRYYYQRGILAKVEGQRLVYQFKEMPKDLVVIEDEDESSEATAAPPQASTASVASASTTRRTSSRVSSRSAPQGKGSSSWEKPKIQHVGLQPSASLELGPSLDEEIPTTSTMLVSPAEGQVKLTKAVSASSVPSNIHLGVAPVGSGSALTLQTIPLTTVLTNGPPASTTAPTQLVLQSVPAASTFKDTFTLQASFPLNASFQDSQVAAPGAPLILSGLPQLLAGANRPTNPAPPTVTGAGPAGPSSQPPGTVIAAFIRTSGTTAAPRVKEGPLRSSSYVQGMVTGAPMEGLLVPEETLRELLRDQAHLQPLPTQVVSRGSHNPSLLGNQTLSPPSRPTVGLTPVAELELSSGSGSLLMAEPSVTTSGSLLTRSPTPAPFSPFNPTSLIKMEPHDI
# Sequence of HSF1 (Q00613 whole entry): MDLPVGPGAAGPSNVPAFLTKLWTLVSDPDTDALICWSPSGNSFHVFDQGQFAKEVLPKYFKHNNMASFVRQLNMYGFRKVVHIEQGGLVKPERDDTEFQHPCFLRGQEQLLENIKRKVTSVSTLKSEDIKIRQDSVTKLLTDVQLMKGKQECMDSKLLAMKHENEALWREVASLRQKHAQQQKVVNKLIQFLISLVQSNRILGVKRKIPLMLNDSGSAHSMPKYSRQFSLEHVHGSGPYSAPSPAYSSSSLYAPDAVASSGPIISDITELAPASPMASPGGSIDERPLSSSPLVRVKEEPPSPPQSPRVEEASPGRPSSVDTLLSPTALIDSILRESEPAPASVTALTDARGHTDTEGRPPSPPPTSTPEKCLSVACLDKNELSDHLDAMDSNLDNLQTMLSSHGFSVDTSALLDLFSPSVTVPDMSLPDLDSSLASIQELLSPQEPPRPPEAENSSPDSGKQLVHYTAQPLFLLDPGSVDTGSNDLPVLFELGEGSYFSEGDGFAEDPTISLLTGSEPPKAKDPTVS
# Sequence of ETV1 (P50549 whole entry): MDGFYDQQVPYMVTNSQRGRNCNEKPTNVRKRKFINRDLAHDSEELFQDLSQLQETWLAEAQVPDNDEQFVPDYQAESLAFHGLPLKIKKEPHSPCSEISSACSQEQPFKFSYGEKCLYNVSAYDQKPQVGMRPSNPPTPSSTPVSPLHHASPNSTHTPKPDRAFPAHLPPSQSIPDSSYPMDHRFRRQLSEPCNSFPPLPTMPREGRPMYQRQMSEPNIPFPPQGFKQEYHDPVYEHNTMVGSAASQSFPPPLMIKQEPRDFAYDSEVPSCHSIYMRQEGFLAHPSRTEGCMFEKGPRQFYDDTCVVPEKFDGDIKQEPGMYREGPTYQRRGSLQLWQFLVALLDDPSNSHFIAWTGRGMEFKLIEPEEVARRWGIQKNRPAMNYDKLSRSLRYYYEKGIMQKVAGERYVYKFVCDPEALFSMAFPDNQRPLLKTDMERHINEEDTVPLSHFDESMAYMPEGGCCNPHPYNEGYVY
# Sequence of SPIB (Q01892 whole entry): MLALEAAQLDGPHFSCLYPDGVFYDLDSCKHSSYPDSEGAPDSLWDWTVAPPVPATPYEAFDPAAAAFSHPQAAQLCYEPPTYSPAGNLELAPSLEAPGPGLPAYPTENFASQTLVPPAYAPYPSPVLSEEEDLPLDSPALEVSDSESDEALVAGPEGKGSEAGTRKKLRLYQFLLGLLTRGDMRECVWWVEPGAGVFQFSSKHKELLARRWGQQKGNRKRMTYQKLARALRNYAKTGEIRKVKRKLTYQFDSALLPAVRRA
# Sequence of CRX (O43186 whole entry): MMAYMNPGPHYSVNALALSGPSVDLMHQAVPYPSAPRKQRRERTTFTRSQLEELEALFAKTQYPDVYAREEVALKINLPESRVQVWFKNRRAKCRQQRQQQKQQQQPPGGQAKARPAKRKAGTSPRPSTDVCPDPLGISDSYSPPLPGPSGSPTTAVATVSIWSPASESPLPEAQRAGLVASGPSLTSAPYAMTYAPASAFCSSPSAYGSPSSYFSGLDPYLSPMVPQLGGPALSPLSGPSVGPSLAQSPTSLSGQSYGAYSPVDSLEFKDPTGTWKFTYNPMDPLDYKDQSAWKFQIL
sequence,measurement,setting,value
ATGACG,binding signal,[1],"1.28 fold enrichment (6-mer frequency, TF over GST control)"
same,binding signal,[2],"1.44 fold enrichment (6-mer frequency, TF over GST control)"
same,binding signal,[3],"1.37 fold enrichment (6-mer frequency, TF over GST control)"
same,binding signal,[4],"1.29 fold enrichment (6-mer frequency, TF over GST control)"
same,binding signal,[5],"1.34 fold enrichment (6-mer frequency, TF over GST control)"
same,binding signal,[6],"1.21 fold enrichment (6-mer frequency, TF over GST control)"
same,binding signal,[7],"1.32 fold enrichment (6-mer frequency, TF over GST control)"
same,binding signal,[8],"1.43 fold enrichment (6-mer frequency, TF over GST control)"
same,binding signal,[9],"1.39 fold enrichment (6-mer frequency, TF over GST control)"
same,binding signal,[10],"1.32 fold enrichment (6-mer frequency, TF over GST control)"
same,binding signal,[11],"1.4 fold enrichment (6-mer frequency, TF over GST control)"
same,binding signal,[12],"1.13 fold enrichment (6-mer frequency, TF over GST control)"
same,binding signal,[13],"1.18 fold enrichment (6-mer frequency, TF over GST control)"
same,binding signal,[14],"1.39 fold enrichment (6-mer frequency, TF over GST control)"
same,binding signal,[15],"1.47 fold enrichment (6-mer frequency, TF over GST control)"
same,binding signal,[16],"1.25 fold enrichment (6-mer frequency, TF over GST control)"
same,binding signal,[17],"1.3 fold enrichment (6-mer frequency, TF over GST control)"
same,binding signal,[18],"1.11 fold enrichment (6-mer frequency, TF over GST control)"
same,binding signal,[19],"1.3 fold enrichment (6-mer frequency, TF over GST control)"
